Data from PubChem BioAssay (NCATS).
Records with an inconclusive call do not appear. The source made the active and inactive calls. Calls follow the shape of the dose curve; as a rule, active = well fitted curve in the direction sought with a large enough effect; inconclusive = small, poorly fitted or top-dose-only effect, or another doubt; inactive = no such curve, though single readings can be large; an effect the other way counts as inactive or inconclusive. Square brackets hold non-standard residues; d marks the D form. Peptide text beside a SMILES is read from it. * marks the point of attachment. ξ: configuration not given here. Hexanoyl = CCCCCC(=O)*; ξL = CC(C)CC(N)C(=O)O

Experiment: HEK293 18hr Apoptosis Induction qHTS against the NCATS CANVASS Library (AID 1347357); also: potency is read from the fitted curve at half-maximal effect
Conditions: HEK293 caspase-3/7 Caspase-Glo luminescence; series mostly up to 46.1 µM
In short: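 HEK293 cells (500/well, DMEM + 10% FBS) treated with an 11-point series for 18 h at 37 degrees C. Caspase-3/7 activity read by Caspase-Glo luminescence after 15 min at room temperature.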

Potency, active:
C=C(C)C(=O)O[C@H]1C[C@@]2(C)OC(=CC2=O)/C(C)=C\[C@H]2OC(=O)C(=C)[C@H]12 2960 nM

Potency, inactive:
CN1C(=O)C(=O)N2C(=C[C@]3(c4c[nH]c5ccccc45)c4ccccc4N[C@H]23)C1=O
CN1CC[C@]23c4ccccc4N[C@H]1[C@]21CCN(C)[C@H]3Nc2ccccc21
COc1c(O)cc(O)c2c(=O)cc(-c3ccccc3)oc12
COC1C(C)OC(OCC23C[C@@H]4[C@H](C)CC[C@H]4C4(C=O)CC2C=C(C(C)C)C34C(=O)O)[C@@H](O)[C@H]1O (some centres not stated)
CN1CC[C@@]2([C@@]34CCN(C)[C@@H]3Nc3ccccc34)c3ccccc3N[C@@H]12
COc1ccc(-c2oc3cc(OC)cc(OC)c3c(=O)c2O)cc1
CC[C@@H](C)[C@H]1NC(=O)C(CC(C)C)NC(=O)[C@@H](CC(C)C)NC(=O)[C@H](Cc2c[nH]c3ccccc23)NC(=O)CNC(=O)[C@@H](CC(N)=O)NC1=O (stereo partly drawn) (cyclo(GW[dL][ξL][dI][dN]))
C=C(Cl)[C@](Cl)(CBr)CC[C@@H](Br)C(C)(C)Cl
C=C[C@]1(C)CC[C@@H]([C@H](C)C(=O)CC=C(C)C)O1
[C-]#[N+][C@@]12C(=O)[C@@H]3[C@@H](O[C@@]4(C(=O)N(C)c5cccc1c54)C3(C)C)C(=O)[C@@]2(C)C=C
COC(=O)c1cccc2oc(-c3cccc4oc(-c5c(C)cccc5O)nc34)nc12
CCC(C)=C1OC(=O)[C@H](C)[C@H](O)[C@H](Cc2cccnc2)NC(=O)C(NC(=O)c2ncccc2O)C(C)OC1=O (some centres not stated)
C[C@@]12CCC[C@@](C)(C(=O)O)[C@H]1CC[C@@]13C[C@@H](CC[C@H]12)[C@](C)(O)C3
C=C1C[C@]23C=CC(=O)[C@@](C)(CCCC(C)C(=O)N[C@@H](CO)C(=O)O)[C@@H]2C[C@@H]1CC3 (some centres not stated)
C/C(=C\[C@@H](C)CC/C=C/CC/C=C/C(=O)O)[C@@H](O)[C@H](C)C(=O)CCCC1CC(=O)NC(=O)C1
CO[C@@H](C[C@@H](C)[C@@H](O)/C=C/C=C/CNC(=O)C(C)(C)[C@H](O)\C(C)=C/C=C\C=C\Cc1cnco1)[C@]1(O)[C@@H](C)C(=O)N(C)[C@@]12COC2=O
O=C1CC(c2ccc(O)cc2)Oc2cc(O)cc(O)c21 (configuration not stated)
O=Cc1ccc2n1C[C@]1(OC2)O[C@H](CO)[C@@H](O)[C@@H]1O
C/C=C(/CO)C(=O)O[C@@H]1[C@H](O)[C@@H](C(=O)OC)O[C@@H]2C[C@H]3OC(n4cnc5c(N)ncnc54)[C@H](OC)[C@H]3O[C@@]12O (some centres not stated)
C[C@@]12C[C@@H](C[C@@H]3C(=O)O[C@@H](c4ccoc4)[C@H](OC(=O)c4ccccc4)[C@@H]31)OC2=O
C=C1CCC2C(C)(C(=O)O)CCC(CC/C(C)=C/C(=O)NC(CCC(N)=O)C(=O)O)[C@@]2(C)C1 (some centres not stated)
C=C1[C@@]2(C)CC3C4(C)CCC(O)C(C)(C)C4CCC3(C)[C@]1(C(=O)OC)C(=O)C(C)(O)C2=O (some centres not stated)
CC(C)=CCC[C@]1(C)[C@H]2CC(=O)[C@@]3(CO3)[C@@H]1C2
COc1ccc([C@@H]2c3cc4c(cc3C(=O)C(C)C2C)OCO4)cc1OC (some centres not stated)
CC1(C)CC[C@]2(CO)CC[C@]3(C)C(=CCC4[C@@]5(C)CC[C@H](O)C(C)(C)C5CC[C@]43C)C2C1 (some centres not stated)

Experiment: HPAF-II 12hr Apoptosis Induction qHTS against the NCATS CANVASS Library (AID 1347358)
Conditions: HPAF-II caspase-3/7 Caspase-Glo luminescence; series mostly up to 46.1 µM
In short: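 Apoptosis in HPAF-II pancreatic cancer cells is scored as caspase 3/7 luminescence following a 12-hour exposure to an 11-point compound series.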

Potency, inactive:
CN1CC[C@]23c4ccccc4N[C@H]1[C@]21CCN(C)[C@H]3Nc2ccccc21
C/C=C1/C2=CCCN3C(=O)O[C@H]([C@H]1O)[C@H]23
O=C1CC(c2ccc(O)cc2)Oc2ccccc21 (configuration not stated)
COc1c(O)cc(O)c2c(=O)cc(-c3ccccc3)oc12
COC1C(C)OC(OCC23C[C@@H]4[C@H](C)CC[C@H]4C4(C=O)CC2C=C(C(C)C)C34C(=O)O)[C@@H](O)[C@H]1O (some centres not stated)
CN1CC[C@@]2([C@@]34CCN(C)[C@@H]3Nc3ccccc34)c3ccccc3N[C@@H]12
COc1ccc(-c2oc3cc(OC)cc(OC)c3c(=O)c2O)cc1
CC[C@@H](C)[C@H]1NC(=O)C(CC(C)C)NC(=O)[C@@H](CC(C)C)NC(=O)[C@H](Cc2c[nH]c3ccccc23)NC(=O)CNC(=O)[C@@H](CC(N)=O)NC1=O (stereo partly drawn) (cyclo(GW[dL][ξL][dI][dN]))
Cc1cc(O)cc2c1C(=O)c1c(O)cc(O)cc1C2=O
C=C(Cl)[C@](Cl)(CBr)CC[C@@H](Br)C(C)(C)Cl
C=C(C)C(=O)O[C@H]1C[C@@]2(C)OC(=CC2=O)/C(C)=C\[C@H]2OC(=O)C(=C)[C@H]12
CC[C@@H]1C[C@@]2(CC)OC(=O)[C@@]3(CC)[C@H](CC)[C@@H]1[C@@H]23
C[C@@]12CCC[C@@](C)(C(=O)OP(=O)(O)OC[C@H]3O[C@@H](n4cnc5c(N)ncnc54)[C@H](O)[C@@H]3O)[C@H]1C[C@@H](O)[C@@]13C[C@@H](CC[C@@H]21)[C@](C)(O)C3
C[C@@]12CCC[C@@](C)(C(=O)O)[C@H]1CC[C@@]13C[C@@H](CC[C@H]12)[C@](C)(O)C3
C=C1C[C@]23C=CC(=O)[C@@](C)(CCCC(C)C(=O)N[C@@H](CO)C(=O)O)[C@@H]2C[C@@H]1CC3 (some centres not stated)
COc1cc2ccc(=O)oc2c(O)c1O[C@@H]1O[C@H](CO)[C@@H](O)[C@H](O)[C@H]1O
C/C(=C\[C@@H](C)CC/C=C/CC/C=C/C(=O)O)[C@@H](O)[C@H](C)C(=O)CCCC1CC(=O)NC(=O)C1
CO[C@@H](C[C@@H](C)[C@@H](O)/C=C/C=C/CNC(=O)C(C)(C)[C@H](O)\C(C)=C/C=C\C=C\Cc1cnco1)[C@]1(O)[C@@H](C)C(=O)N(C)[C@@]12COC2=O
CN1CC[C@@]23c4ccccc4N[C@@H]1[C@@]21CCN(C)[C@@H]3Nc2ccccc21
O=Cc1ccc2n1C[C@]1(OC2)O[C@H](CO)[C@@H](O)[C@@H]1O
C=C[C@@]1(C)CC[C@@H]([C@H](C)C(C)=O)O1
C/C=C(/CO)C(=O)O[C@@H]1[C@H](O)[C@@H](C(=O)OC)O[C@@H]2C[C@H]3OC(n4cnc5c(N)ncnc54)[C@H](OC)[C@H]3O[C@@]12O (some centres not stated)
C/C=C/[C@H]1[C@H]2C(=O)c3c(O)c(C)c(O)c(C)c3[C@]1(C(=O)O)C(=O)C=C2C
C=C1CCC2C(C)(C(=O)O)CCC(CC/C(C)=C/C(=O)NC(CCC(N)=O)C(=O)O)[C@@]2(C)C1 (some centres not stated)
CC(C)=CCC[C@]1(C)[C@H]2CC(=O)[C@@]3(CO3)[C@@H]1C2
CCCCCC(=O)N[C@@H](CC(C)C)C(=O)N[C@H](C=O)CCC(=O)O (Hexanoyl-Leu-Glu-aldehyde)
